# Screens (PubChem)
# Most compounds without a hit are left out; they make up all but 3.6% or so of the library.
# Myeloid diff MLP = induction of myeloid progenitor differentiation, primary screen, cell-based, flow cytometry, MLPCN library; calls only at 10 µM; hit rate 1% among 360,000; ER-HoxA9 myeloid progenitors, lysozyme-GFP differentiation;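 active = normalized GFP-positive differentiation at or above the plate's own cutoff, the solvent-only control mean plus 3 SD; inconclusive = no clear call, values can overlap the other calls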;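 note: cells exposed to compound for four days before flow analysis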
# CRFR2-BP antag = antagonists of CRF-BP/CRF-R2 complex, primary screen, cell-based, HEK293, calcium dye fluorescence, uHTS. CRF-induced calcium fluorescence. inhibition, % at 11.8 µM. hit rate 0.59% among 350,000;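 active = inhibition of the ligand-induced calcium signal above about 50% at the single tested concentration, limit read from the data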
# NadD block = inhibitors of S. aureus NadD, primary screen, biochemical, colorimetric, uHTS | Nicotinate-nucleotide adenylyltransferase NadD (Staphylococcus aureus N315) | purified NadD enzyme, colorimetric absorbance read-out | AID 602399, 2012 | hit rate 0.78% among 360,000 | inhibition, % at 20 µM; in the data active = inhibition above about 26%
# FAS TE block = FAS thioesterase domain inhibitors, primary screen, biochemical, fluorescence intensity, uHTS; Fatty acid synthase (Homo sapiens), P49327; inhibition, % at 15 µM; hit rate 0.67% among 360,000; recombinant FAS-TE, OMFH fluorogenic substrate, fluorescence endpoint;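 active = compounds whose normalised, plate-corrected inhibition of enzyme fluorescence in the single-dose primary screen is 50% or more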
# CendR NRP1 mod = modulators of CendR peptide binding to NRP-1, primary screen, biochemical, fluorescence polarization, uHTS | inhibition, % at 25 µM | FAM-RPARPAR peptide binding to NRP-1 | hit rate 0.85% among 360,000 | Neuropilin-1 (Homo sapiens), O14786;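 active = inhibition or corrected inhibition above about 18%, plus a signal ratio from 0.5 to 1.5, limit read from the data, passing the limit was not always enough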
# NadD inh conf = inhibitors of S. aureus NadD, confirmation, biochemical, colorimetric, single concentration; purified S. aureus NadD, colorimetric enzyme assay; inhibition, % at 20 µM; hit rate 13% among 2,000; AID 624309, 2012; shares compounds with NadD block; in the data active = inhibition mostly above about 42%, no sharp cut-off; inactive = mostly below about 42%
# A number is an active result; - = inactive; ? = inconclusive; . = no result shown; + = active, no number; ! = not confirmed by another sample.
SMILES,Myeloid diff MLP,CRFR2-BP antag,NadD block,FAS TE block,CendR NRP1 mod,NadD inh conf
O=C(NCc1ccccc1Cl)c1csc(COCCO)n1,-,.,-,-,-,.
CN(Cc1nc2ccccc2n1C)C(=O)c1ccco1,-,-,-,-,-,.
Cc1cc(C)c(Nc2n[nH]c(=S)s2)cc1C,-,-,44,-,-,-
CCCCNC(=O)C1=C(N)C(C(=O)Nc2ccc(C)c(S(=O)(=O)N3CCCCC3)c2)SC1=Nc1ccc(C)cc1C (stereo not given),-,-,40,-,-,-
O=C(OCC(=O)N1CCN(c2ccccc2)CC1)c1ccccc1NCCO,-,-,-,-,-,.
COc1ccc(Br)cc1/C=c1\sc2nc(-c3ccco3)nn2c1=O,-,-,40,-,-,-
CSCCC(C)N1CCC(Oc2ccc(C(=O)N3CCCC3)cc2)CC1 (stereo not given),-,-,-,-,-,.
CCOc1ccc(C(=O)Nc2cccc(-c3cc4ccccc4oc3=O)c2)cc1[N+](=O)[O-],-,-,36,-,-,-
Cc1ccc(C)c(S(=O)(=O)N2CCN(C(=O)/C=C/c3ccco3)CC2)c1,-,-,34.9,-,-,-
O=C(Nc1ccc(-c2nc3ccccc3o2)c(O)c1)c1cc(-n2cnnc2)ccc1Cl,-,-,30,-,-,-
COc1cccc(N2CC(C(=O)Nc3nnc(SCC(=O)Nc4cc(C)on4)s3)CC2=O)c1 (stereo not given),-,-,41,-,-,-
CCOC(=O)C1=C(N)n2c(s/c(=C/c3ccco3)c2=O)=C(C(=O)OC)C1c1ccco1 (stereo not given),-,-,31,-,-,-
C[C@]12c3[nH]c4ccc(Cl)cc4c3CCN1C(=O)[C@@H](CC(=O)NCCN1CCOCC1)C[C@@H]2C(=O)N1CCOCC1,-,-,-,-,-,.
COc1ccc(-c2cc(C(=O)Nc3cc(OC)cc(C(=O)Nc4cccc(C(F)(F)F)c4)c3)[nH]n2)cc1,-,-,40.2!,-,-,-
C#CCn1c(=NC(=O)c2sc3ccccc3c2Cl)sc2cc(S(N)(=O)=O)ccc21,-,-,39,-,-,-
COCCN1C[C@@H](CO)O[C@@H](n2cnc3c(NCCCO)ncnc32)C1,-,.,-,-,-,.
Nc1nc(NCC2CCCO2)nc(Nc2cccc(Cl)c2)c1[N+](=O)[O-] (stereo not given),-,-,-,-,-,.
Cc1cc(C(=O)N/N=C/c2cc(Br)cc(Br)c2OC(=O)c2cccc(F)c2)n[nH]1,-,-,32,-,20,-
CCOc1ccccc1N1CCN(S(=O)(=O)c2ccc3c4c(cccc24)C(=O)N3)CC1,-,-,30,-,-,-
Cc1cccc(N2CCN(C(=O)CCCn3c(=S)[nH]c4cc5c(cc4c3=O)OCO5)CC2)c1C,-,-,56,-,-,-
Cc1cccc(Nc2n[nH]c(=S)s2)c1C,.,-,32,-,-,-
O=C1Nc2ccccc2N=C(c2ccccc2)C1N(C(=O)c1ccnc2ccccc12)c1ccccc1 (stereo not given),-,.,-,-,-,.
C=CCn1c(O)c(C2=c3ccccc3=NC2=O)s/c1=N/c1nccs1,-,-,32.8,-,-,-
CC1CCCCN1c1nnc(NC(=O)c2cc(-c3ccc(Br)cc3)on2)s1 (stereo not given),-,-,31,-,-,-
COc1cccc(CN(C)C(=O)CSC(C)C(=O)Nc2cc(C)on2)c1OC (stereo not given),-,-,-,-,-,.
SMILES,Myeloid diff MLP,CRFR2-BP antag,NadD block,FAS TE block,CendR NRP1 mod,NadD inh conf
O=C(O)c1ccc(-c2nc(-c3ccccc3Cl)cs2)cc1,-,-,-,-,-,.
Cc1cccc(N2CCN(C3=NC(=O)/C(=C\c4cn[nH]c4-c4ccccc4)S3)CC2)c1,-,-,-,-,-,.
Cc1c2cnn(CC(=O)NCCCN3CCCCC3C)c(=O)c2c(C)n1Cc1ccccc1 (stereo not given),-,-,-,-,-,.
COC(=O)c1ccc(OCc2cc(=O)n3ccsc3n2)cc1,-,-,-,-,-,.
CC1COc2c3ccccc3nn21 (stereo not given),-,.,-,-,-,.
COc1ccc(CNC(=O)C[C@@H]2C[C@H]3c4cc(NC(=O)NC5CCCC5)ccc4O[C@H]3[C@H](CO)O2)cc1,-,-,-,-,-,.
NCCC(=O)NCCc1cnc[nH]1,-,-,-,-,-,.
